In PubChem BioAssay (NCI) one finds growth data, which are given here for 15 compounds.

About 83,000 compounds went through this panel and 20% of them were active in at least one assay; those are over-represented in the sample as a whole.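 Negative percent growth values reflect cell death: -40 means 40% of the cells present at the start died, and -100 means all died.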 Unmarked numbers belong to inactive results. Activity calls are given as the source filed them. The calls were made as follows: active = growth percent below 10; inactive = the rest.

Among the test systems are SK-MEL-2 melanoma; EKVX NSCLC; SN12C renal; UO-31 renal; TK-10 renal; ACHN renal; CAKI-1 renal; CCRF-CEM leukemia; MOLT-4 leukemia; A498 renal.
Holding throughout (assay): NCI-60 one-dose screen, 48 h (100 = growth as untreated, 0 = no growth, -100 = all killed)
Conditions in all cases: 10 µM unless noted

As for `CCOC(=O)c1cn2c3c(cccc3c1=O)C(=O)/C(=C/c1cccc(Cl)c1Cl)C2`, the growth in the assay on SK-MEL-2 melanoma was 87.7%; in the assay with EKVX NSCLC, 99.3%; with SN12C renal, 94.2%; in the assay with UO-31 renal, 61.7%; with TK-10 renal, 100%; in the assay with ACHN renal, 106%. Besides, the growth in the assay on CAKI-1 renal was 91.6%; in the assay with CCRF-CEM leukemia it was 99.2%; with MOLT-4 leukemia it was 102%.

As for `CCOC(=O)c1ccc(NC(=O)N2CC(C)OC(C)C2)cc1` (centres undefined), the growth with SK-MEL-2 melanoma was 113%; with EKVX NSCLC, 108%; in the assay with SN12C renal it was 97.4%; in the assay with UO-31 renal, 4.84% (active); in the assay on TK-10 renal, 125%; in the assay on ACHN renal it was 96.7%. Besides, the growth in the assay on A498 renal is 80.6%; in the assay with CCRF-CEM leukemia, 102%; in the assay with MOLT-4 leukemia, 99.9%.

As to `COC(=O)C1CCCN1C(=O)[C@@H]1CCCN1C(=O)[C@H](Cc1c[nH]c2ccccc12)NC(=S)Nc1cc(C(F)(F)F)cc(C(F)(F)F)c1` (some centres undefined), the growth in the assay with SK-MEL-2 melanoma was 67.5%; in the assay with EKVX NSCLC it was 49.8%; in the assay with SN12C renal, 65.5%; in the assay with UO-31 renal, 49.7%; in the assay on TK-10 renal, 56.7%; in the assay on CAKI-1 renal, 33.7%. For the same compound, the growth is 65.4% with A498 renal, 24% with CCRF-CEM leukemia and 27% in the assay with MOLT-4 leukemia.

On to `CCCC(=O)Oc1ccc(/C(=C(\C)c2ccccc2)c2ccc(OCCN(CC)CC)cc2)cc1`, for which the growth with SK-MEL-2 melanoma is 97.2%; with EKVX NSCLC it was 99.3%; with SN12C renal, 86.3%; with UO-31 renal it was 51.4%; in the assay with TK-10 renal, 86%; in the assay with ACHN renal it was 90.7%. Moreover, the growth in the assay with A498 renal is 93.7%; in the assay on CCRF-CEM leukemia, 69.7%; in the assay on MOLT-4 leukemia, 53.7%.

Consider `CC(C)NCCCNC1=C(Cl)C(=O)c2ccccc2C1=O`, for which the growth in the assay on SK-MEL-2 melanoma was 125%; with EKVX NSCLC it was 80.4%; in the assay with SN12C renal, 91.7%; with UO-31 renal, 81.9%; in the assay with TK-10 renal, 114%; with ACHN renal it was 81.1%. For the same compound, the growth in the assay on A498 renal was 88.1%; in the assay with CCRF-CEM leukemia, 76.6%; with MOLT-4 leukemia, -45.8% (active).

On to `COc1cc2c(cc1O)CCN1C[C@@H](CC(C)C)[C@@H](O)C[C@@H]21`, for which the growth with SK-MEL-2 melanoma was 98.1%; in the assay on EKVX NSCLC it was 95.3%; in the assay on SN12C renal, 94.3%; in the assay on UO-31 renal, 88.4%; in the assay with TK-10 renal, 97%; with ACHN renal, 103%. The growth in the assay with A498 renal was 107%; in the assay on CCRF-CEM leukemia it was 107%; with MOLT-4 leukemia, 95.4%.

For `O=[N+]([O-])c1ccc(Sc2ncccn2)c([N+](=O)[O-])c1`, the growth in the assay on SK-MEL-2 melanoma was 48.5%; with EKVX NSCLC, 65.8%; in the assay with SN12C renal, 58.5%; in the assay with UO-31 renal it was 1.15% (active); in the assay with TK-10 renal, 53.7%; in the assay on ACHN renal it was 27.8%. Further, the growth with A498 renal was 72.5%; in the assay on CCRF-CEM leukemia, -37.2% (active); with MOLT-4 leukemia, -25.8% (active).

On to `COc1ccc2c(c1)[nH]c(=O)c1c3cccc(F)c3cn21`, for which the growth in the assay with SK-MEL-2 melanoma was 63.3%; in the assay with EKVX NSCLC, 46.8%; in the assay on SN12C renal, 39.3%; in the assay on UO-31 renal, 33.1%; in the assay on TK-10 renal, 46.8%; in the assay with ACHN renal, 37.7%. The figures for the growth in the assay on A498 renal, in the assay on CCRF-CEM leukemia and in the assay with MOLT-4 leukemia were 59.3%, -17.5% (active) and 36.3%, respectively.

As to `S=C1CC(=S)NC(=S)N1`, the growth in the assay on SK-MEL-2 melanoma is 107%; in the assay with EKVX NSCLC, 107%; in the assay on SN12C renal, 96.1%; in the assay with UO-31 renal, 88%; with TK-10 renal, 110%; in the assay on CAKI-1 renal, 101%. In addition, the figures for the growth with A498 renal, in the assay on CCRF-CEM leukemia and with MOLT-4 leukemia were 90.2%, 105% and 95.3%, respectively.

Turning to `O=C(O)C1CCCCN1c1nc(Cl)nc(Cl)n1` (centres undefined), the growth in the assay with SK-MEL-2 melanoma was 104%; in the assay on EKVX NSCLC, 99.8%; in the assay on SN12C renal, 103%; in the assay on UO-31 renal it was 98.1%; in the assay with TK-10 renal, 103%; with ACHN renal, 113%. Also, the growth is 105% in the assay on CCRF-CEM leukemia and 104% in the assay with MOLT-4 leukemia.

For the compound `O=Nc1c(-c2cccc([N+](=O)[O-])c2)nc2ncccn12`, the growth in the assay on SK-MEL-2 melanoma was 85.2%; with EKVX NSCLC, 108%; with SN12C renal, 91.5%; in the assay on UO-31 renal, -3.03% (active); in the assay with TK-10 renal it was 85%; in the assay on ACHN renal, 29.1%. Besides, the growth in the assay with A498 renal was 103%; in the assay on CCRF-CEM leukemia it was -27.2% (active); in the assay with MOLT-4 leukemia it was 7.7% (active).

`O=[N+]([O-])c1cnc(Sc2ccncn2)s1`: the growth is -58% (active) in the assay with SK-MEL-2 melanoma; 61.7% with EKVX NSCLC; 63.6% with SN12C renal; -88.3% (active) with UO-31 renal; 4.67% (active) with TK-10 renal; -97.8% (active) in the assay on ACHN renal. Also, the results for the growth with A498 renal, in the assay with CCRF-CEM leukemia and with MOLT-4 leukemia were 88%, -32.3% (active) and -42.3% (active), respectively.

On to `O=C1/C(=C/c2ccc(Cl)cc2)CN(C(=O)CCN2CCC(=NO)CC2)C/C1=C\c1ccc(Cl)cc1`, for which the growth was -68.4% (active) in the assay with SK-MEL-2 melanoma; -46.5% (active) in the assay on EKVX NSCLC; -75.2% (active) with SN12C renal; -92.5% (active) in the assay on UO-31 renal; -74.7% (active) in the assay on TK-10 renal; -61.5% (active) in the assay with ACHN renal. Also, the growth with A498 renal was -59.8% (active); in the assay with CCRF-CEM leukemia, -23.3% (active); in the assay with MOLT-4 leukemia it was -12.4% (active).

Consider `COc1ccc2[nH]c(=O)c3c4ccccc4cn3c2c1`, for which the growth in the assay with SK-MEL-2 melanoma is 50.5%; in the assay on EKVX NSCLC, 39.1%; with SN12C renal it was 21.5%; with UO-31 renal it was 9.09% (active); in the assay with TK-10 renal, 16.9%; in the assay with ACHN renal it was 23.2%. The growth was 50.3% in the assay on A498 renal, -31.2% (active) in the assay with CCRF-CEM leukemia and 6.08% (active) with MOLT-4 leukemia.

For `CCCCOc1ccc(/C=C2/SC(N3CCOCC3)=NC2=O)cc1OCC`, the growth in the assay on SK-MEL-2 melanoma is 102%; with EKVX NSCLC it was 90.8%; in the assay with SN12C renal, 85.2%; in the assay on UO-31 renal, 79.4%; in the assay on TK-10 renal, 116%; in the assay on ACHN renal it was 96%. Besides, the growth is 90.2% in the assay with A498 renal, 90% in the assay with CCRF-CEM leukemia and 101% with MOLT-4 leukemia.
